Source: PubChem
MCF10A rerep – induces DNA re-replication in MCF 10a normal breast cells; MCF 10A DNA re-replication, Hoechst nuclear intensity, 48 h; Potency, µM (doses to about 46.1 µM), without a hit: at the top dose activity, positive = re-replication, most hits filed as activators; hit rate 2.9% among 350,000; AID 624296; note: % of control where 0% means no effect; nearly all actives have a fitted effect of over 50% in size
ELG1 DNA repair – blocks ELG1-dependent DNA repair in HEK293T cells | hit rate 2.3% among 330,000 | HEK293T ELG1-luciferase reporter, luminescence, 16 h; DNA damage induced by 5-fluorouridine | Potency, µM (series often up to 46.1 µM), for the others: at the highest dose activity change, negative = inhibition, hits mostly inhibitors; note: % is set by controls: 0 for no effect and ±100 for the full control effect; nearly all actives have a fitted effect of over 55% in size
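In this reporter screen, reduction of luminescence relative to DMSO vehicle indicated activity. Compounds and 5-fluorouridine were added together to 2,000 cells per well, incubated for 16 hr at 37 °C, then developed with ONE-Glo.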
KB-V1 cytotox – kills drug-selected multidrug resistant KB-V1 cells | KB-V1 MDR cells viability, CellTiter-Glo, 72 h | Potency, µM (top dose mostly 46.1 µM), hits mostly cytotoxic | hit rate 3.4% among 400,000 | AID 1347076; note: % is set by controls: 0 for no effect and ±100 for the full control effect; nearly all actives have a fitted effect of over 60% in size
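KB-V1 MDR subline cells in DMEM (phenol-red free, 10% FBS) exposed to compounds in qHTS concentration series for 72 h at 37 degrees C. Viability read by CellTiter-Glo luminescence; concentration-effect curves fitted after normalization and correction.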
SW480 rerep – DNA re-replication induction in SW480 cells | SW480 DNA re-replication, Hoechst DNA content imaging, 48 h | Potency, µM (highest dose often 46.1 µM), inactives show at the top dose re-replication activation, actives largely listed as activators | hit rate 1.8% among 340,000 | AID 624297; note: % of control where 0% means no effect; nearly all actives have a fitted effect of over 55% in size
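First, 250 cells per well were seeded. Next, compound or vehicle (23 nL) was pinned in, plates sat 48 hr at 37 C. Finally Hoechst was added for 40 min before fluorescence scanning.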
KB-3-1 tox – kills parental KB-3-1 adenocarcinoma cells. KB-3-1 viability, CellTiter-Glo ATP luminescence, 72 h. Potency, µM (series often up to 46.1 µM), most hits filed as cytotoxic. hit rate 1.4% among 400,000. AID 1347075; note: % is set by controls: 0 for no effect and ±100 for the full control effect; nearly all actives have a fitted effect of over 60% in size
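Parental KB-3-1 adenocarcinoma cells in phenol-red-free DMEM with 10% FBS were pin-treated with compounds at several concentrations, incubated 72 h at 37 °C, and viability read by CellTiter-Glo luminescence; concentration-effect curves were fitted after normalization.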
Numbers without * were called inactive; i = inactive; u = inconclusive; x = no result shown; ! = not confirmed by another sample; [ ] = another dose, or the depositor's remark. Only some compounds are listed: those with a hit (about 8.1% of all), similar ones and a draw of the others. Calls come from the whole dose curve; as a rule, active = well fitted curve in the direction sought with a large enough effect; inconclusive = small, poorly fitted or top-dose-only effect, or another doubt; inactive = no such curve, though single readings can be large; an effect the other way counts as inactive or inconclusive. Potency is the fitted concentration of half-maximal effect.

SMILES | MCF10A rerep | ELG1 DNA repair | KB-V1 cytotox | SW480 rerep | KB-3-1 tox
CCOC(=O)c1cc2c(ccn2C)n1CC(=O)N(CC)CC | -17.3% | -5.8% | i | -16.2% | i
O=C(NCc1ccc2c(c1)OCO2)C1CCN(S(=O)(=O)N2CCCCC2)CC1 | -1.1% | -24.1% | i | -7.3% | i
COc1ccc(/C=N/NC(=O)c2ccn[nH]2)cc1COc1ccc(Cl)cc1Cl | 11.6µM* | u | i | u | i
CN1CCN(Cc2nc3ccccc3c(=O)n2Cc2nc(-c3ccccc3F)cs2)CC1 | 6.5% | 16.4µM* | u | 24.5% | i
O=C(O)C1CCC(N2C(=O)c3c(Cl)c(Cl)c(Cl)c(Cl)c3C2=O)CC1 (stereo not given) | x | 16.3% | x | x | x
O=C(c1cccc(S(=O)(=O)N2CCOCC2)c1)N(Cc1ccc(F)cc1)Cc1ccco1 | 2.06µM* | -21.1% | i | -9.4% | i
Clc1ccccc1CN1CCc2nc(N3CCN(c4ncccn4)CC3)ncc2C1 | x | x | 18.4µM* | x | u
C[C@@H]1Cc2c(O)c(O)cc(O)c2C(=O)O1 | -2.4% | -3.0% | i | -80.9% | i
COc1cc(C)ccc1S(=O)(=O)NC(=O)C1(C)CCN1C(=O)c1ccc(C2CCCCC2)cc1 (stereo not given) | x | x | i | x | i
Cc1cccc(C(=O)N[C@H](C(=O)Nc2ncc(C)s2)C(C)C)c1 | 24.8% | u | 16.4µM* | u | u
CCC(C)Sc1cccc(-c2nc3cnccn3c2NC2CCCCC2)c1 (stereo not given) | 18.4µM* | u | u | u | u
CC1(C)C=Cc2c(ccc3c2OC[C@H](c2ccc(O)cc2O)C3)O1 | u | u | i | -62.7% | i
Cc1ccc(C(=O)CSC2=C(C#N)C(c3ccco3)CC(=O)N2)c(C)c1 (stereo not given) | 24.6% | 0.3% | 14.6µM* | -3.3% | i
COCCCn1cc(CN(C)C2CN(Cc3cn(CCCOC)nn3)S(=O)(=O)C2)nn1 (stereo not given) | x | x | i | x | i
CCOc1cc(NS(=O)(=O)c2ccc(OC)cc2)c(OCC)cc1NC(=O)c1ccco1 | 4.7% | u | i | 3.1% | i
Cc1ccc(C(=O)Cn2nnc3c(sc4nc5c(c(-c6ccccc6)c43)CCC5)c2=O)cc1 | 19.0% | -14.3% | i | -1.3% | i
CCN1C[C@@H]2[C@@H]3C(=O)N(C)C(=O)[C@@H]3[C@](CC)(C1=O)N2C(=O)c1ccc(C(C)(C)C)cc1 | -17.0% | 4.3% | i | 3.8% | i
CCOC(=O)c1sc2nccc(N(C)C)c2c1N=CNOCc1c(F)cccc1Cl | 14.6µM* | 16.4µM* | u | u | i
O=C(Nc1c(O)c2ccccc2oc1=O)c1ccccc1Cl | x | x | i | x | i
O=C(Nc1ccc2c(c1)CCC2)c1ccc(Br)o1 | 20.6µM* | u | i | -1.3%[9.22 µM] | i
COc1ccc(OC)c(C2CC(c3c(-c4ccccc4)c4cc(Cl)ccc4[nH]c3=O)=NN2S(C)(=O)=O)c1 (stereo not given) | 7.31µM* | 5.17µM* | i | u | i
COc1ccc(CC(=O)NCC(c2ccc(OC)cc2)N(C)C)cc1 (stereo not given) | 3.26µM* | 3.4% | i | u | i
Cc1cc(C(F)(F)F)n(-c2nc(C(=O)NNS(=O)(=O)c3ccccc3[N+](=O)[O-])cs2)n1 | u | 5.8µM* | i | -19.9% | i
COC(=O)c1ccc(/C=C/c2c(-c3ccsc3)sc3ccccc23)cc1 | 16.4µM* | -3.7% | i | 4.11µM* | u
Cc1noc(C)c1CSc1nc2ccccc2c(=O)n1-c1ccc(F)cc1F | 13µM* | u | 20.6µM* | u | 7.31µM*
SMILES | MCF10A rerep | ELG1 DNA repair | KB-V1 cytotox | SW480 rerep | KB-3-1 tox
CCOc1ccccc1NC(=O)CCc1c(C)nn(-c2ccc(N3CCCCC3)nn2)c1C | -5.3% | u | u | 4.2% | i
CCN1C(=O)S/C(=C/c2ccsc2)C1=O | u | u | i | 5.8% | i
Cc1ccc(N2CC3=C(C2=O)C(c2ccc(Br)cc2)NC(=O)N3C)cc1 (stereo not given) | x | x | u | x | i
CCOc1ccc(C(=O)CN2C(=O)NC3(CCCc4ccccc43)C2=O)cc1 (stereo not given) | x | x | i | x | i
O=C(NCc1ccc2c(c1)OCO2)c1ccc(COc2cc(Cl)ccc2Cl)o1 | 19.4% | -15.4% | u | 10.1% | i
Cc1ccc(-c2cc(-c3ccccc3)nc(Cl)n2)cc1 | -5.9% | u | i | u | i
COc1ccc2cc(-c3csc(-c4cccnc4)n3)ccc2c1 | 14.6µM* | u | i | 15.8% | i
O=C1C=C(NC2=CC3OC(c4ccccc4)OCC3OC2=O)CCC1 (stereo not given) | u | 13µM* | u | u | u
O=C(O)c1cc(NS(=O)(=O)c2ccc(F)cc2)cc(NS(=O)(=O)c2ccc(F)cc2)c1 | -3.5% | 6.9% | u | -4.9% | i
CC(C)Cc1nc(N2CCN(C(=O)c3ccco3)CC2)c(C#N)c2c1CCC2 | 20.6µM* | u | u | 3.3% | u
Cc1ccccc1N(C(=O)CCC(=O)Nc1ccccn1)C(C(=O)NC(C)C)c1ccc(F)cc1 (stereo not given) | 1.3% | -0.1% | u | 4.1% | u
CCCCOc1ccc(/C=C/C(=O)N(CC)CC(=O)Nc2ccc3c(c2)OCCO3)cc1OC | 20.4% | 18.3µM* | i | u | i
Cc1csc(NC(=O)/C=C/c2ccc3c(c2)OCO3)n1 | 18.4µM* | u | u | 0.6% | u
CN(C)CCCN(C(=O)CCS(=O)(=O)c1ccccc1)c1nc2cc3c(cc2s1)OCO3 | 5.17µM* | u | u | u | u
CCC1CSC(Nc2ccc(C(=O)/C=C/c3cccc(C)c3)cc2)=N1 (stereo not given) | 16.4µM* | -6.3% | i | u | u
O=C1NC(=O)C2(Br)Nc3ccc(Br)cc3C(=O)C2N1 (stereo not given) | -2.5% | x | i | -4.3% | i
Cc1ccc(C)c(C(=O)N2CCC(c3nc4c(nnn4Cc4ccccc4)c(=O)[nH]3)CC2)c1 | x | x | i | x | i
O=C(CSc1nc2ccccc2c(=O)n1-c1ccc(F)cc1)Nc1cc(S(=O)(=O)N2CCOCC2)ccc1Cl | -0.2% | u | i | -1.9% | i
CC(=O)Nc1ccc(S(=O)(=O)N2CCN(S(=O)(=O)c3ccccc3)CC2)cc1 | 0.9% | 3.2% | i | 28.4% | i
COc1ccccc1CNC(=O)C1CCN(S(=O)(=O)c2ccc3c(c2)OCCCO3)CC1 | -0.3% | -15.2% | 18.4µM* | 20.8% | i
COc1cc(NC(=O)Nc2nc(C(N)C3CCCCC3)cs2)cc(OC)c1OC (stereo not given) | x | x | i | x | u
CCN(CC1COc2ccccc2O1)S(=O)(=O)c1ccc(C)cc1 (stereo not given) | 21.9% | -10.8% | 23.1µM* | 15.1% | i
O=[N+]([O-])c1cc(-c2ccccc2)cc([N+](=O)[O-])c1O | u | x | 20.6µM* | 1.6% | 16.4µM*
